Among the data in PubChem BioAssay AID652025 (National Center for Advancing Translational Sciences (NCATS), 2013) are activation values, retold here.

Hit rate of the full screen: of about 360,000 compounds, about 240 (0.067%) were called active. Many of the other results were omitted from the sample, so actives are more common in it than they were. A number with no mark means an inactive call. Cut-off read from the data, not from the text of the source: active = activation above about 50%; inconclusive = mostly about 30% to 49%; inactive = weaker than that.

The nature of this test: qHTS of IL-2 Activators. Note: 0% is about no effect. The note with it: IL-2 activation reporter assay, cell-based qHTS; hits give high values; in transgenic mouse T cells; stimulated with anti-CD3/CD4/CD28 beads. The text has this:
The adaptive immune response against any infectious agent begins with the activation of an antigen specific T cell. This relatively rare and inert ("naive") T cell undergoes a massive proliferative expansion and differentiation process to generate sufficient number of potent pathogen-specific effector T cells. The effector T cells fight the infection by making cytokines and helping other cells to become fully armed as well. If any naive T cell has antigen receptors (TCRs) that can be activated by self peptides, then a variety of regulatory mechanisms kick in to prevent this cell from performing to its full potential. These processes collectively constitute the phenomenon of immunological tolerance and their failure leads to autoimmunity. One arm of tolerance involves generation of biochemical negative feedback downstream of the TCR (tuning). This is especially relevant to self antigens present in the body over long periods of time (chronic), which form the bulk of our proteome. The negative feedback serves to tune the TCR signaling, such that the ambient antigenic stimulation is nullified intracellularly. Unfortunately, this critical machinery serves as a target for chronic viral, bacterial and parasitic infections (as well as tumors), which can evade a robust immune response, simply by allowing T cells to tune down their signaling to pathogen or malignancy derived antigens. As such, disrupting the tuning in such cases would allow the tolerant T cell to function again and deliver a robust effector response.
If a therapeutic can restore responsiveness to the tuned down T cell, even for a short time, they could combat the pathogen without any additional immunization. To that end, we have developed a sensitive HTS T cell based assay based on IL-2. This assay will be screened against the Molecular Libraries Small Molecule Repository (MLSMR) to find small molecules that could elicit this response.
NIH Chemical Genomics Center [NCGC]
NIH Molecular Libraries Probe Centers Network [MLPCN]
Assay Submitter (PI): Ron Schwartz, NIAID
4 microL (750 cells/well) of unstimulated transgenic mouse T cells (columns 1-3,5-48) are dispensed into Aurora LoBase, black clear-bottom 1536-well assay plates; column 4 receives an identical concentration of transgenic memory T cells as a non-tolerant control. Compounds are then transferred via Kalypsys pin tool equipped with 1536-pin array (10 nL slotted pins, V&P Scientific, San Diego, CA). Following addition of compound and a 60 minute incubation, 1 microL of bead stimulation solution ((0.04 micron Fluospheres (Life technologies, CA) coated with 10ug/ml each anti-CD3 and anti-CD4 (clones 2C11 and GK1.5, BD Biosciences, CA) and mixed with 1ug/ml anti-CD28 (clone PV-1, BD biosciences, CA)). columns 2-48) is added to stimulate the IL-2 response pathway; media is instead added to column 1 as an unstimulated control, while PMA/ionomycin (Sigma Aldrich, MO) is added to column 3 as a control for IL-2 tolerance bypass. The plates are then incubated at 37 degrees C for 18 hours. EGFP and DsRed signal are then detected using an Acumen eX3 Explorer fluorescent plate cytometer. All cells are dispensed in cell media containing EHAA (Quality Biologicals, MD), RPMI (Quality Biologicals, MD), Glutamine (Life Technologies, CA), Penicillin/Streptomycin (Quality Biologicals, MD), 2-ME (Sigma Aldrich, MO) and 10% FBS (Gemini Bioproducts, CA) .
(In general: In qHTS, concentration-response curves come from the screen itself.)
In the case of `O=C(O)CN(Cc1ccco1)S(=O)(=O)c1ccccc1`, the activation was 0.214%.

As to `CC1(C(=O)NCc2ccc(F)c(F)c2)Cc2c(-c3ccc4c(c3)OCO4)ccnc2O1` (stereo unspecified), the activation is 0.821%.

As to `O=c1nc(NO)ccn1C1CCCO1` (stereo unspecified), the activation is -4.07%.

`CC(=O)NCCC(=O)Nc1nc(C)c(Cc2ccc3c(c2)OCO3)s1`: the activation was -2.95%.

With `NC(=O)COc1ccc(C23CC4CC(CC(C4)C2)C3)cc1`, the activation was -3.06%.

Regarding `CC(=O)Nc1ccc(CN2CCN(Cc3ccc(F)c(F)c3)C(CCO)C2)cc1` (stereo unspecified), the activation is -0.804%.

Regarding `CCOC(=O)N1CCN(C(c2ccnc3ccccc23)c2nnnn2-c2c(C)cccc2C)CC1` (stereo unspecified), the activation is -1.14%.

For `C=CCOC(=O)N1CCC2CC1c1cc(-c3ccc(OC)cc3)ccc12` (stereo unspecified), the activation is -0.638%.

Take `COc1ccc(CCC(=O)N2CCN(S(=O)(=O)c3ccc(OC)cc3)CC2)cc1`: the activation was 0.152%.

With `CN1CCN(c2ccc3c(c2)OC[C@H](Cc2ccccc2)NS3(=O)=O)CC1`, the activation was 1.2%.

For the molecule `[O-][n+]1c2c(nn1-c1ccc(Cl)c(Cl)c1)-c1nonc1CC2`, the activation was 0.19%.

Turning to `Cc1cc(-c2csc(N)n2)c(C)n1-c1ccccc1`, the activation was -0.438%.

As to `O=C(O)C1C2C=CC(C2)C1C(=O)N1CCN(CCO)CC1` (stereo unspecified), the activation is -0.292%.

`COc1cccc(N2CCN(CC(=O)Nc3ccnn3C3CCCC3)CC2)c1`: the activation is 0.356%.

As to `CN(CCO)Cc1csc2ccc(Br)cc12`, the activation is -0.737%.

For the molecule `CC(=O)N(Cc1cccs1)C1CCOC(C)(C)C1` (stereo unspecified), the activation was -0.456%.

As for `CCC[C@H]1CCCC/C=C\CCCC(=O)OCCN1C(=O)OC(C)(C)C`, the activation was -3.09%.

For the molecule `Cc1cnc(C(=O)N2CCCC(C(=O)c3ccc(C(F)(F)F)cc3)C2)cn1` (stereo unspecified), the activation was 0.823%.

In the case of `CCN(CC(=O)NCCCN1CCOCC1)S(=O)(=O)c1cc(Cl)ccc1Cl`, the activation is -0.326%.

As for `Cc1ccc(-n2c(C)nnc2SCC(=O)NC2CC2)cc1`, the activation was -1.22%.

`Cc1noc(/C=C/c2ccco2)c1S(=O)(=O)N1CCC(C(=O)Nc2ccc(Cl)cn2)CC1`: the activation was -0.421%.

In the case of `CC(C)(C)C(=O)NNC(=O)c1ccc(Oc2cc(Cl)cc(Cl)c2)o1`, the activation is 0.282%.

For `COc1ccc(C(=O)C2CCCN(C(=O)c3cc4nc(C)cc(C)n4n3)C2)cc1F` (stereo unspecified), the activation is -1.95%.

For the molecule `CCOC(=O)N1CCN(C(=O)c2ccccc2SCC(=O)NCC2CCCCC2)CC1`, the activation is -1.16%.

Consider `CCCCN=C1C([N+](=O)[O-])=CC=C2C1=NC1(CCCCC1)N2O`, for which the activation was -0.493%.

For the molecule `Cc1ccccc1N1C(=O)C(Oc2ccc(Cl)cc2)C1CNCC1CCCO1` (stereo unspecified), the activation was 0.756%.

Take `CC(C)(C)NC(=O)C(c1ccc(Cl)cc1)N(CCO)C(=O)c1snc(C(N)=O)c1N` (stereo unspecified): the activation was 0.402%.

In the case of `O=C(NNC(=S)NC1CC2CCC1C2)c1ccc(Cl)cc1` (stereo unspecified), the activation is -0.932%.

In the case of `CCOC(=O)C1CCCN(S(=O)(=O)c2ccc3c(c2)C(C)(C)C(=O)N3C)C1` (stereo unspecified), the activation is -2.21%.

Regarding `Cc1cccc(C(=O)O)c1[N+](=O)[O-]`, the activation is -0.181%.

In the case of `CC(=O)CC[C@@H](C)O[C@@H]1OC(C)[C@H](O)CC1O` (stereo partly specified), the activation is 0.121%.

For `Nc1ccc(N=Nc2ccccc2Cl)c(N)n1`, the activation is 0.821%.

Take `C=C1CCC(N(O)c2cc(C)on2)C(=C)CCC2C1CC2(C)C` (stereo unspecified): the activation was -0.223%.

As for `COC(=O)COc1cccc2c(=O)n(CC(=O)NCc3ccccc3)ccc12`, the activation was -3.22%.

For the molecule `Cn1cnc(S(=O)(=O)Nc2ccc3c(c2)OCCO3)c1`, the activation is 0.511%.

On to `Cc1ccc(NC(=O)c2nc[nH]c2C(=O)N2CCCCC2)c(C(=O)c2ccccc2)c1`, for which the activation was -0.352%.

Regarding `COc1ccc(S(=O)(=O)Nc2cccc3c2O[C@H](CN(C)S(=O)(=O)c2ccc(OC)cc2)[C@@H](C)CN([C@H](C)CO)C3=O)cc1`, the activation is -0.577%.

In the case of `CC1=C[C@H]2Cc3cc(C)cc(C)c3S(=O)(=O)[C@@H]2C=C1`, the activation is 0.251%.

Take `COc1ccc2nc(Nc3nc(-c4cc5ccccc5oc4=O)cs3)sc2c1`: the activation was 57.4% (active).

In the case of `CN1CCN(S(=O)(=O)c2ccc(N3CCN(S(=O)(=O)c4cccs4)CC3)nc2)CC1`, the activation was 0.642%.

In the case of `CCC(C)NC(=O)/C=C/c1ccc(S(=O)(=O)NCc2ccco2)cc1` (stereo unspecified), the activation is -0.382%.

With `CC(=O)Nc1ccc(C(=O)Nc2cc(S(=O)(=O)N3CCOCC3)ccc2N2CCOCC2)cc1`, the activation was -2.32%.

For the molecule `O=c1[nH]c(CSc2ccccc2)nc2c1oc1ccccc12`, the activation is 0.844%.

For the molecule `Cc1ccc(C)c(NS(=O)(=O)c2cc(Br)cnc2N)c1`, the activation is -0.259%.

As to `CCCn1c(=O)c2[nH]c(C3CCCC3)nc2n(CCC)c1=O`, the activation is -0.643%.

For `CCCCN(C(=O)/C=C/c1ccco1)c1c(N)n(CC(C)C)c(=O)[nH]c1=O`, the activation was 5.81%.

Turning to `Nn1cnnc1N/N=C/c1cc([N+](=O)[O-])c(Cl)cc1Cl`, the activation was -0.276%.

On to `Cn1c2ccc(F)cc2c2nnc(NN)nc21`, for which the activation was 0.485%.

As for `O=C(O)CCCCOn1ccnc1`, the activation was 1.09%.

On to `O=C(C[n+]1ccc2c(c1)nnn2-c1ccccc1)c1ccc(Cl)cc1`, for which the activation was -1.14%.

In the case of `Cc1ccc(N(Cc2cc(=O)[nH]c3ccccc23)C(=O)CCl)cc1`, the activation was -4.77%.

With `CN1CCC(N(C)S(=O)(=O)c2ccc(NC(=O)c3cccc(C#N)c3)cc2)CC1`, the activation was 0.319%.

With `CCOC(=O)N1CCC(N2Cc3cccc(C(=O)Nc4ccc(S(=O)(=O)N(CC)CC)cc4)c3C2=O)CC1`, the activation was -2.11%.

`Cc1cc(C)n(CCNC(=O)CC2C(=O)NCCN2Cc2ccc(C)o2)n1` (stereo unspecified): the activation was -0.111%.

As to `COC(C[C@@H](O)C[C@H](O)[C@H](C)OCc1ccccc1)OC`, the activation is 2.56%.

With `COc1cc(C(F)(F)F)nc2c(Br)c(C(C)(C)C)nn12`, the activation is -2.42%.
